# About 83,000 compounds went through this panel and 20% of them were active in at least one assay; those are over-represented in the sample as a whole.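 Treatment: one concentration, 48 hours, 96-well format. Scoring: percent growth, with anything below 10 considered active.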 Unmarked numbers belong to inactive results. Calls of active or inactive are those of the source.
# Assays:
# Test in all cases: NCI-60 one-dose screen, 48 h (100 = growth as untreated, 0 = no growth, -100 = all killed)
# Conditions in all cases: 10 µM unless noted
# DU-145 prostate = test system: DU-145 prostate
# K-562 leukemia = test system: K-562 leukemia
# MALME-3M melanoma = test system: MALME-3M melanoma
# MDA-MB-231 breast = test system: MDA-MB-231 breast
# RXF 393 renal = test system: RXF 393 renal
# SF-268 CNS = test system: SF-268 CNS
# SF-295 CNS = test system: SF-295 CNS
# SF-539 CNS = test system: SF-539 CNS
# UACC-257 melanoma = test system: UACC-257 melanoma
# M14 melanoma = test system: M14 melanoma
SMILES,growth (DU-145 prostate),growth (K-562 leukemia),growth (MALME-3M melanoma),growth (MDA-MB-231 breast),growth (RXF 393 renal),growth (SF-268 CNS),growth (SF-295 CNS),growth (SF-539 CNS),growth (UACC-257 melanoma),growth (M14 melanoma)
COc1ccccc1-n1c(-c2ccc(O)cc2C)cn2c3c(=O)[nH]c(=O)n(C)c3nc12,112%,98.9%,97.6%,65%,72.4%,86.4%,99.8%,88.8%,82.2%,88.7%
O=C(O)c1ccc2cccnc2c1O,22.2%,11.1%,-7.97% (active),11.4%,27.7%,21.6%,6.02% (active),10.4%,-9.12% (active),8.98% (active)
CCCc1n(Cc2ccc3ccccc3c2)cc[n+]1Cc1ccc2ccccc2c1,20.3%,2.49% (active),-49.6% (active),-80.1% (active),-30.4% (active),7.55% (active),-1.49% (active),1.21% (active),-33.6% (active),-28.4% (active)
COc1cc(/C=N/OC(=O)Nc2ccccc2)cc(OC)c1OC,115%,107%,97.9%,92.6%,121%,107%,129%,100%,105%,107%
COc1ccc(C2CC(c3ccc(Nc4ccnc5cc(Cl)ccc45)cc3)=NN2C(C)=O)cc1 (stereo not given),88.1%,32.3%,58.2%,80.9%,73.1%,72.2%,42.6%,95.8%,88%,79.5%
CCNCCCn1c2c(c3ccc(F)cc3c1=O)C(=O)c1cc(OC)cnc1-2,-2.92% (active),1.44% (active),-68.7% (active),3.91% (active),-80.8% (active),1.76% (active),-21% (active),-25.7% (active),-20.4% (active),-25.9% (active)
COc1ccc2c(c1)sc1nc(-c3ccc(N(C)C)cc3)cn12,103%,80%,112%,122%,114%,93.1%,98.7%,99.4%,95.8%,103%
Cc1sc2nc(NCCc3cccs3)[nH]c(=O)c2c1C,94.7%,82.5%,98.7%,92.5%,78.9%,95.4%,82.8%,91.4%,72%,82.9%
Cc1ccc(NC(=O)c2sc3nc4c(cc3c2N)C(=O)CCC4)cc1,96.4%,53.1%,89.1%,78%,108%,110%,47.1%,93.5%,74%,85.3%
CC[C@H]1CN2CCc3cc(OC)c(OC)cc3C2C[C@@H]1CC1NCCc2cc(OC)c(OC)cc21 (stereo not given in full),-31.6% (active),-6.17% (active),-58.1% (active),-45.5% (active),-42.9% (active),-25.6% (active),-29.2% (active),-59.7% (active),-27.8% (active),-82.9% (active)
C/C(=C\CCc1ccsc1)CC/C=C(\C)CCCN1CCSCC1,96.6%,61.9%,98.4%,85.9%,98.1%,103%,82%,89.9%,94.6%,96.2%
O=c1[nH]c(N2CCC(Cc3ccccc3)CC2)nc2sc3c(c12)CCCC3,107%,110%,102%,106%,104%,95.2%,94.6%,105%,85.4%,100%
C[C@H](C(=O)N[C@@H](Cc1ccc(-c2ccccc2)cc1)C(=O)NC1CC(C)(C)NC(C)(C)C1)c1ccc(-c2ccccc2)c(F)c1,-89.3% (active),-53.7% (active),-77.4% (active),-53.6% (active),-55.6% (active),-58.1% (active),-54.5% (active),-78.6% (active),-62.9% (active),-79.2% (active)
COc1ccc(Oc2ccccc2NC(=O)CNC(=O)c2cccc3ccccc23)cc1,17.5% [5 µM],8.48% [5 µM] (active),72.9% [5 µM],29.4% [5 µM],10.3% [5 µM],44.1% [5 µM],13.2% [5 µM],-21.5% [5 µM] (active),48.6% [5 µM],12.6% [5 µM]
CSc1nc(N)c2c(n1)N(C)C=NS2(=O)=O,122%,116%,110%,108%,116%,107%,105%,107%,114%,106%
COc1ccc2ncccc2c1Cc1c(OC)ccc2ncccc12,91.5%,21.5%,55.9%,71.1%,82.1%,84.2%,63.9%,75%,68.2%,56.5%
Cc1cc(Br)c(C)cc1Br,102%,89.8%,121%,111%,106%,100%,89.2%,103%,94.4%,100%
CC(=O)Nc1c(Cl)cc2c(c1Cl)Cc1cc([N+](=O)[O-])ccc1-2,93.3%,80.4%,68.2%,97.5%,104%,101%,81.8%,89.1%,77.9%,88.1%
COc1cnc2c(c1)C(=O)c1c-2n(CCCN2CCOCC2)c(=O)c2cc(F)ccc12,3.8% (active),12.4%,-31.8% (active),40.6%,-30.1% (active),3.55% (active),-21.1% (active),-61.4% (active),-10.6% (active),0.95% (active)
N#Cc1c(NC(=O)c2ccco2)[n+]([O-])c2cc(Cl)c(Cl)cc2[n+]1[O-],103%,96.4%,123%,93.9%,91.3%,114%,135%,90.4%,99.3%,142%
Cc1cc(C)cc(S(=O)(=O)n2ccc(-c3ccc4c(c3)CCC(C)(C)O4)n2)c1,89.8%,85.7%,82.9%,93.5%,77.3%,88.3%,85%,99.9%,89.6%,82.7%
CCCCCCCC[Si](OCC)(OCC)OCC,105%,99.2%,91.6%,104%,104%,104%,111%,98.8%,114%,98.7%

SMILES,growth (DU-145 prostate),growth (K-562 leukemia),growth (MALME-3M melanoma),growth (MDA-MB-231 breast),growth (RXF 393 renal),growth (SF-268 CNS),growth (SF-295 CNS),growth (SF-539 CNS),growth (UACC-257 melanoma),growth (M14 melanoma)
Cc1sc2nc(NCc3ccccc3)[nH]c(=O)c2c1C,73.4%,12.9%,75.7%,59.8%,69%,74.2%,52.4%,65.5%,73%,27.8%
O=C(O)C1C(c2ccccc2)c2ccccc2C(O)C1CO (stereo not given),136%,111%,146%,94.9%,123%,116%,120%,99.7%,98.9%,99.5%
c1ccc(-c2nc(Nc3nccnn3)c3ccccc3n2)cc1,99.5%,91.1%,99.1%,91.8%,96.7%,98%,98%,99.1%,109%,99.3%
CC(=O)N1N=C(c2ccc(Nc3nc(NCCO)nc(NCCO)n3)cc2)CC1c1ccc(Cl)cc1 (stereo not given),98.6%,119%,91%,92.5%,108%,100%,96.6%,90.2%,91.8%,98.9%
Cc1cnc2nc(-c3ccc(N(C)C)cc3)cn2c1,109%,97.1%,97.8%,107%,79.7%,122%,106%,100%,102%,100%
Nc1ccccc1C#Cc1ccccc1C#Cc1ccc(OCCCCCCOc2ccc(C#Cc3ccccc3C#Cc3ccccc3N)cc2)cc1,121%,121%,97.2%,86%,75.3%,121%,106%,97.8%,101%,108%
[N-]=[N+]=NCc1ncc(-c2ccc(C(F)(F)F)cc2)c(NC2CCCCCC2)n1,73.4% [50 µM],34.5% [50 µM],85% [50 µM],73% [50 µM],87.7% [50 µM],75.5% [50 µM],49.9% [50 µM],82.2% [50 µM],89.3% [50 µM],74.6% [50 µM]
CCN(CC)c1ccc(N=C2C=CC(=O)C=C2NC(C)=O)cc1,111%,77.9%,142%,81.7%,94.8%,94%,115%,95.3%,90.7%,109%
COc1ccc2nc(NC(=O)CN3CCn4c(nnc4C(F)(F)F)C3)sc2c1,106%,90.5%,106%,96.6%,91%,93.5%,92.5%,93.7%,99.5%,85.1%
Cc1cc2c(cc1C)[n+](Cc1ccc3ccccc3n1)cn2Cc1ccc2ccccc2n1,24.1%,-0.971% (active),-28% (active),-7.81% (active),-6.38% (active),16.8%,5.16% (active),14.8%,-16.6% (active),-13.3% (active)
Oc1c(Cl)cc(Cl)c(Cl)c1Cc1c(O)c(Cl)cc(Cl)c1Cl,28.2%,4.84% (active),-21.1% (active),-13.5% (active),15.1%,17.5%,-42.4% (active),21.4%,9.73% (active),16.3%
CC(=O)[C@H]1CC[C@H]2[C@@H]3C[C@H](C)C4=CC(=O)CC[C@]4(C)[C@H]3C(=O)C[C@]12C,112%,106%,109%,108%,103%,96.6%,120%,98.5%,102%,101%
CC(C)Cn1cnc2c(NCn3nc(-c4cc(Cl)cc(Cl)c4Cl)n(/N=C/c4ccc(Cl)cc4)c3=S)nc3ccccc3c21,106%,53.8%,109%,73.4%,80.7%,102%,71.9%,90.4%,77.2%,104%
Cn1cnc([N+](=O)[O-])c1Sc1nc(N)nc2nc[nH]c12,25.7%,4.56% (active),68.8%,29.6%,44.8%,29%,-2.69% (active),16.4%,45.3%,14.4%
N#Cc1ccc(-c2csc(Nc3ccc4nc5n(c(=O)c4c3)CCC5)n2)cc1,109%,96.8%,102%,104%,106%,106%,98.2%,101%,108%,103%
Nc1nc(Nc2ccccc2SSc2ccccc2Nc2nc(N)nc(-c3ccc(I)cc3)n2)nc(-c2ccc(I)cc2)n1,66%,68.7%,103%,55%,88.2%,43%,47.6%,89.2%,110%,77.2%
COc1cccc(/C=N/Nc2nc3ccccc3s2)c1OC,98.3%,50.9%,90.4%,86.3%,97.9%,72.7%,85.4%,74.2%,96.4%,91.1%
CN(C)c1ncnc2c1ncn2C1CCCCO1 (stereo not given),115%,102%,101%,106%,114%,106%,116%,103%,106%,105%
O=C1/C=C/[C@@H](O)[C@@H]2C[C@@H](O)C[C@H]2/C=C/CCC[C@H](CO)O1,92.9%,46.8%,7.5% (active),3.23% (active),-29.9% (active),20.6%,23.9%,34.8%,29.9%,11.6%
COc1cc(/C=C2\CN(S(=O)(=O)c3ccc(C)cc3)C/C(=C\c3cc(CN4CCOCC4)c(O)c(OC)c3)C2=O)cc(CN2CCOCC2)c1O,29.1%,10.4%,-25.7% (active),5.67% (active),-87.3% (active),7.91% (active),-34.1% (active),-3.63% (active),-28.6% (active),-40.5% (active)
CCCCc1n(Cc2ccc3ccccc3c2)cc[n+]1Cc1ccc2ccccc2c1,13.6%,-17.9% (active),-52.8% (active),-92.9% (active),-42.7% (active),-12.6% (active),-14.1% (active),-4.06% (active),-33.8% (active),-75.2% (active)
COc1ccc(C2=NN(C=O)C(c3cccc(Nc4ccnc5cc(Cl)ccc45)c3)C2)cc1 (stereo not given),33.2%,6.65% (active),25.2%,42.4%,17.2%,41.2%,0.467% (active),9.03% (active),23.2%,19.1%

# Source: PubChem BioAssay (NCI)
